Nrf2 ARE act = Nrf2 pathway activation | AID 624171 | AREc32 ARE-luciferase reporter (MCF7-derived line), luminescence, 24 h | Potency, µM (series often up to 46.1 µM), most hits filed as activators | 410,000 tested, 0.31% active; further: nearly all actives have a fitted effect of over 65% in size
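AREc32_Fluc, 1000 cells/well, OPTI-MEM + 5% FBS, o/n 37 deg C 5% CO2; 23 nL cpd by pin tool, 24 hr; Steady-Glo 30 min RT, luminescence.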
Nrf2 block = Nrf2 pathway inhibition | 360,000 tested, 2.1% active | Potency, µM (highest dose often 46 µM), most hits filed as inhibitors | AID 504444 | A549 ARE-Fluc reporter, luciferase luminescence, 18-24 h; further: nearly all actives have a fitted effect of over 60% in size
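Cells were seeded and rested 2 h, then exposed to compounds for 18-24 h. CellTiter-Fluor was read first as a viability measure. BugLite was added 15 min before the final luminescent read of ARE-luciferase activity in A549 cells.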
TGFb SMAD3 inh = TGF-b pathway inhibition. HepG2 CAGA-GFP TGF-b/SMAD3 reporter, GFP fluorescence, 18 h; TGF-beta stimulated, 500 pg/mL final. Potency, µM (series often up to 46.1 µM), hits mostly inhibitors. 410,000 tested, 1.2% active. AID 588855; further: nearly all actives have a fitted effect of over 65% in size
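First, reporter cells (HEPG2 CAGA-GFP) rested 2 h at 37 degrees C. Next, compounds were pinned in and TGF-beta added to 500 pg/mL final. After 18 h, GFP was imaged per cell and summed per well.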
HepG2 viability = counter-screen for TGF-b inhibitors: cytotoxicity in HepG2 cells; HepG2 CAGA-GFP viability, ATP luminescence, 18 h; Potency, µM (highest dose often 46.1 µM), actives largely listed as cytotoxic; 410,000 tested, 0.76% active
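HepG2 CAGA-GFP cells (1000/well, DMEM with 1% FBS) received compound, then TGF-beta at 500 pg/mL final, and were incubated 18 hours at 37 degrees C. Viability was read by CellTiter-Glo luminescence. Media-only wells were set as complete cell-killing and DMSO as no toxicity.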
A549 viability = counter-screen for Nrf2 inhibitors: cytotoxicity in A549 cells. 390,000 tested, 0.16% active. A549 ARE-Fluc cells, CellTiter-Fluor viability, 18-24 h. Potency, µM (doses to about 46 µM), hits mostly inhibitors
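A549 ARE-Fluc cells in 5% FBS OPTI-MEM, 5000 cells/well, rested 2 h then exposed to compounds in concentration-response for 18-24 h at 37 °C. Viability by CellTiter-Fluor fluorescence (Ex 405/Em 525) after 30 min; luciferase luminescence (BugLite, 15 min, RT) read afterwards.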
Of the large screens only hits and unclear results are named; the others gave an inactive call; ! = a repeat was not active. Shown are actives, neighbours in structure and some others; about 3.6% of the full set was active somewhere. The call rests on the fitted dose curve; in most records, active means well fitted curve in the direction sought with a large enough effect; inconclusive means small, poorly fitted or top-dose-only effect, or another doubt; inactive means no such curve, though single readings can be large; an effect the other way counts as inactive or inconclusive.

OCC[C@@H]1C[C@H](O)[C@@H](O)[C@]2(CCCCO2)O1	none
Cc1[nH]c2ccccc2c1N=Nc1ccc(F)cc1	Nrf2 ARE act inconclusive, Nrf2 block 26µM, TGFb SMAD3 inh inconclusive, A549 viability inconclusive
Cc1ccnc2c1ccc1ccccc12	none
CC1CCN(S(=O)(=O)c2ccc3c(c2)N(CC(=O)NCCc2ccc(Cl)cc2)C(=O)CO3)CC1	TGFb SMAD3 inh 13µM
CCOc1ccc(N(CC(=O)Nc2ccc(C)cc2)S(=O)(=O)c2c(C)noc2C)cc1	none
FC(F)(F)C1=Nc2cccc3cccc(c23)N1	A549 viability inconclusive
CC(=O)Oc1cccc(/C=C2\Sc3ccccc3C2=O)c1	Nrf2 ARE act 14µM
Cc1cc(NC(=S)N(CCCN2CCOCC2)Cc2ccco2)ccc1Cl	TGFb SMAD3 inh inconclusive
CC(=O)Nc1ccc(Sc2ncccc2C(=O)Nc2ccc(F)cc2)cn1	none
CCC(C)NC(=O)c1ccc2c(c1)N=C(C)c1cc(C)ccc1S2 (stereo unspecified)	TGFb SMAD3 inh 7.1µM
Cc1ccc(-c2nnc(Sc3nc4ccccc4o3)c3ccccc23)cc1	TGFb SMAD3 inh inconclusive
Cc1ccc(C(=O)C2CCN(C(=O)c3ccc(C)cc3)CC2)cc1	Nrf2 block 23µM
NC(=O)COC(=O)[C@H](Cc1ccccc1)NS(=O)(=O)c1ccc2c(c1)OCCO2	none
COc1ccc(NC(=O)c2c3c(nc4ccccc24)CCN(Cc2ccccc2)C3)c(OC)c1	TGFb SMAD3 inh inconclusive
CC12CCC(O)CC1=CCC1C2CCC2(C)C(c3ccn[nH]3)CCC12 (stereo unspecified)	Nrf2 block 21µM
CCOc1cc(/C=N/Nc2ncnc(Cl)c2N)ccc1O	none
COc1cc(-c2nc(S(=O)(=O)c3ccc(Br)cc3)c(N3CCOCC3)o2)cc(OC)c1OC	none (no result: Nrf2 block)
COc1ccc(N=c2nc(-c3ccc(C)cc3)n(-c3ccccc3)s2)cc1	Nrf2 block inconclusive, TGFb SMAD3 inh 3.2µM, A549 viability inconclusive (no result: Nrf2 ARE act)
Cc1ccccc1N1CCN(C2CCCN(C(=O)CCN3CCCO3)C2)CC1 (stereo unspecified)	none
Cc1ccc(C(=O)N(C)CC(=O)Nc2ccc(Cl)c(C(F)(F)F)c2)cc1S(=O)(=O)N1CCCCC1	Nrf2 block 5.8µM, TGFb SMAD3 inh inconclusive, A549 viability inconclusive
Clc1ccc(-c2nnc(Sc3nc4ccccc4o3)c3ccccc23)cc1	Nrf2 ARE act inconclusive, Nrf2 block 18µM, TGFb SMAD3 inh inconclusive
COc1ccc(-c2ccc(C(C)=O)cc2)cc1C1C2C=CCCC2(C)C(=O)N1Cc1ccccc1 (stereo unspecified)	Nrf2 block 16µM, A549 viability inconclusive (no result: Nrf2 ARE act)
CCOc1ccc(C(c2c(NC(=O)c3ccccc3)sc(C)c2C)N2CCN(CCO)CC2)cc1 (stereo unspecified)	TGFb SMAD3 inh inconclusive, HepG2 viability 11µM, A549 viability inconclusive
CCCCN1C(=O)c2ccc(C(=O)Nc3cccnc3)cc2C1=O	Nrf2 block inconclusive
S=C(Nc1ccccc1)Nc1cccc(Br)c1	none
Fc1ccc(Nc2nc(NCc3ccco3)c3ccccc3n2)cc1	Nrf2 block 18µM, TGFb SMAD3 inh inconclusive, HepG2 viability 18µM
CC(C)OC(=O)c1cccc(C(=O)OCc2ccco2)n1	HepG2 viability 7.1µM
COC(=O)c1cc(C(=O)OCC(=O)N2c3ccccc3NC(=O)C2(C)C)cc([N+](=O)[O-])c1	none
CC(=O)N1CC=CC1(CC(C)C)C(=O)NCc1cc(F)cc(C(F)(F)F)c1 (stereo unspecified)	none
CC1=NN(c2ccc(C)c(C)c2)C(=O)/C1=C\C=C\c1ccc([N+](=O)[O-])o1	Nrf2 block inconclusive, TGFb SMAD3 inh 10µM, A549 viability inconclusive
O=c1[nH]c2ccccc2nc1-c1ccccc1	Nrf2 block inconclusive
c1ccc(-n2ncc3c(NC4CCCCCC4)ncnc32)cc1	Nrf2 block inconclusive
O=C(CN1C(=O)c2ccccc2S1(=O)=O)c1ccccc1	none (no result: Nrf2 block)
COc1ccc(C(=O)C2CCN(C(=O)c3ccc(OC)cc3)CC2)cc1	Nrf2 block 23µM
Cc1ccccc1COc1ccc(/C=N/NC(=O)c2nnn(-c3nonc3N)c2CN2CCC(C)CC2)cc1	none
O=C(Nc1ccc(S(=O)(=O)Nc2ccccc2)cc1)c1ccc(CN2CCOCC2)cc1	Nrf2 block 4.11µM, TGFb SMAD3 inh inconclusive
Cc1ccnc(NC(=O)c2ccc([N+](=O)[O-])s2)c1	Nrf2 ARE act inconclusive, TGFb SMAD3 inh 13µM
Oc1ccc(Cl)cc1C1=Nc2ccccc2N=C(c2ccco2)C1	none
COc1ccc(NC(=O)COC(=O)Cc2ccc(Br)cc2)cc1	none
COc1ccccc1N1CCN(C(=O)C(NS(=O)(=O)c2cccs2)c2ccccc2)CC1 (stereo unspecified)	none
O=C1CC2(CCN(C(=O)c3ccc([N+](=O)[O-])cc3)CC2)Oc2ccccc21	none
CCSc1nc2c(c(=O)[nH]c(=O)n2C)n1C/C=C(/C)Cl	HepG2 viability 7.1µM (no result: Nrf2 block)
CN(C)S(=O)(=O)c1ccc(C(=O)Nc2nnc(SCC(=O)N3CCOCC3)s2)cc1	none (no result: Nrf2 block, A549 viability)
COc1ccc(-c2cc(C(F)(F)F)c3c(n2)sc2c(O)cc(=O)[nH]c23)c(OC)c1	HepG2 viability 2.24µM
Cc1nc2c(OCCC3CCCCC3)cccn2c1N(C)C(=O)CCC1CCCC1	TGFb SMAD3 inh 16µM, HepG2 viability 18µM (no result: Nrf2 block, A549 viability)
COc1ccc(Cl)cc1NC(=O)c1c(NCc2cccnc2)sc2c1CCC(C)C2 (stereo unspecified)	Nrf2 ARE act inconclusive, TGFb SMAD3 inh 8.9µM, HepG2 viability 10µM (no result: Nrf2 block)
O=C(NCC1CCCN1S(=O)(=O)c1cccs1)c1cccc(F)c1 (stereo unspecified)	Nrf2 block 13µM
Cc1ccc(S(=O)(=O)Oc2ccc(/C=N/NC(=O)c3nn(C)cc3Cl)cc2)cc1	Nrf2 block 18µM
Cc1ccccc1NC1=CC(=O)CC(C)(C)C1	none (no result: Nrf2 block)
